This is a sample that favours compounds with a hit; in the whole collection about 7.2% have one here.
SUMO Mot1 rescue: blocks SUMOylation pathway, rescuing yeast Mot1-301 growth | S. cerevisiae Mot1-301 growth rescue, ATP luminescence, 38.5C; percent above DMSO median, 100 means doubled | growth rescue, % at 18.8 µM | 320,000 tested, 1% active;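 active = every valid replicate shows activation above 250% relative to neutral control wells; inactive = the rest, any valid replicate at or below 250%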;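 also: OY570 slx delta 5 strain wells were the positive control but not used for scaling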
AHR activator: activators of human aryl hydrocarbon receptor. AHR-responsive luciferase reporter cells, luminescence. activation, % at 5 µM. 320,000 tested, 2.5% active; in the data active = activation above about 47%;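 also: 0% = vehicle wells and 100% = reference agonist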
Target sequence (P35869 whole entry, looked up): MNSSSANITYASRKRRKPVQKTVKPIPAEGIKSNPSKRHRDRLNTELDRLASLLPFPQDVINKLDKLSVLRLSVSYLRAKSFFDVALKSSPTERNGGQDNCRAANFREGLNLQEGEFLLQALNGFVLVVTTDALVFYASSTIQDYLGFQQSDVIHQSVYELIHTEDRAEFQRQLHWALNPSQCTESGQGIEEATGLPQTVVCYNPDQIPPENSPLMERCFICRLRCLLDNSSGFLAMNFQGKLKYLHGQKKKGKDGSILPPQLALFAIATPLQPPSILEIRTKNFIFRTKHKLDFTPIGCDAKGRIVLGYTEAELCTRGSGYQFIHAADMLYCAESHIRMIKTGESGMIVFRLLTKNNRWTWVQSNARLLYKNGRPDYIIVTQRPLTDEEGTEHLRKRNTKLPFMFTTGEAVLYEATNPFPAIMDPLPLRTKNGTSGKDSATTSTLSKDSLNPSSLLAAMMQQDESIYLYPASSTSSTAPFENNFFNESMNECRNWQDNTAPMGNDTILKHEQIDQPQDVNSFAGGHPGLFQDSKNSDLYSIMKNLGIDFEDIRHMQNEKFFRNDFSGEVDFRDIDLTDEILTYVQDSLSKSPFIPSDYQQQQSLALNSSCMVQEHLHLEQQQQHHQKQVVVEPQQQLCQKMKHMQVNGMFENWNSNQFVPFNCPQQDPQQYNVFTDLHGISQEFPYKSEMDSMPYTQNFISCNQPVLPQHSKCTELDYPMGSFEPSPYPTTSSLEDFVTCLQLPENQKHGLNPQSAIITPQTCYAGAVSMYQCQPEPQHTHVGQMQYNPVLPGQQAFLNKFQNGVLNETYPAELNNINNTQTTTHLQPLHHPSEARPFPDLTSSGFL
Efflux pump inh: antifungal efflux pump inhibition, Nile Red retention. S. cerevisiae Candida pump triplex. inhibition, % at 10 µM. 330,000 tested, 0.44% active. AID 485275;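 active = plate passing quality check with inhibition over a set limit, or well fluorescence over plate mean plus 4 SD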;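 also: Nile Red retained in pooled yeast measured as flow cytometry median fluorescence; 0% = buffer negative control and 100% = Enniatin B positive control; higher means more Nile Red kept so more efflux inhibition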
ALR inh: human ALR oxidase inhibition via reduced H2O2; P55789; purified ALR, DTT oxidation, H2O2 HRP-luminol luminescence; inhibition, % (concentration not given with the values); 290,000 tested, 3.8% active; AID 485317;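 active = mean replicate inhibition above about 79%, with every replicate also reaching it, limit read from the data; inconclusive = only one of the two criteria met; inactive = mean below limit and not every replicate reaching it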
A1 inh: inhibitors of the anti-apoptotic protein A1, read as caspase activation; AID 2462; MEF A1-2A-BIM cells, Caspase-Glo 3/7 luminescence, 3 h; percent of clofoctol response, vehicle zero; caspase activation, % (test concentration not listed); 330,000 tested, 0.066% active;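 active = over half of replicate activation scores above 10%, or exactly half above 10 with the replicate mean above 10; inconclusive = replicate mean below 10 yet half the replicates above 10; inactive = over half of replicates below 10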
VLA-4 inh: inhibition in a human VLA-4 binding assay | P13612 | VLA-4 expressing cells, ligand binding flow cytometry | inhibition, % (about 7 µM as worked out from the volumes in the protocol) | 330,000 tested, 0.2% active | AID 2557; in the data active = inhibition above about 50%
* hit, by the source's call; ? = inconclusive; / = no result given.

SMILES	SUMO Mot1 rescue	AHR activator	Efflux pump inh	ALR inh	A1 inh	VLA-4 inh
Cc1c(O)ccc2c(CN3CCN(CCO)CC3)cc(=O)oc12	-2	2	-1	90*	0	5
c1ccc2c(Nc3nc(-c4ccncc4)nc4ccccc34)cccc2c1	14	51*	0	-9	-2	18
Clc1nnc(NN=C2CCCC2)c2ccccc12	-30	51*	0	53	0	-5
Cn1cc([N+](=O)[O-])c(C(=O)N/N=C\c2c[nH]c3ccccc23)n1	-17	44	0	0	1	0
COc1ccc(NC2CCCN(C(=O)CCC(=O)c3ccc(F)cc3)C2)cc1 (stereo not drawn)	2	9	0	99*	0	14
CC(OC(=O)CCN1C(=O)C2CC=CCC2C1=O)C(=O)Nc1cccc(Cl)c1 (stereo not drawn)	6	0	0	/	0	4
Cc1ccc(C(=O)Nc2cccnc2)cc1S(=O)(=O)N1CCCCCC1	164	77*	0	-3	-1	8
O=[N+]([O-])c1ccc(/C=C2\CCC(C3=CCCC3)=C2N2CCOCC2)cc1	30	-3	0	97*	0	-33
O=C(CN1CCSC1=NCc1ccccc1)c1ccc(Cl)cc1	-10	1	0	-3	0	14
CCNS(=O)(=O)c1ccc(CCC(=O)N2CCN(c3ccccc3)CC2)cc1	1	-1	0	62	0	5
CN(C)c1ccc(NC(=S)c2ccccn2)cc1	25	0	0	98*	-10	-73
COc1cc(CCC(=O)OCC(=O)N(CCC#N)c2ccccc2)cc(OC)c1OC	6	0	0	-5	1	-13
O=C1Nc2ccccc2O/C1=C\c1ccccc1	2	61*	0	-4	-1	-3
COc1cccc(C(=O)O/N=C(\N)c2ccccn2)c1OC	-10	27	0	-3	-8	3
COC(=O)c1ccccc1NC(=O)N1CCN(c2ccc(OC)cc2)CC1	-2	-2	0	41	-1	47
CCOc1ccc(N(CC(=O)NCCSCc2ccccc2)S(C)(=O)=O)cc1	1	0	0	-3	0	20
O=C(CSC1CC(=O)N(c2ccc(C(=O)O)cc2)C1=O)Nc1ccc(Cl)cc1 (stereo not drawn)	9	4	0	98*	0	19
CN1C(=O)C2C(c3ccc(N(C)C)cc3)NN(Cc3ccccc3)C2C1=O (stereo not drawn)	-15	7	0	98*	0	13
CN(C)CCCNC(NC(=O)c1cccs1)C(Cl)(Cl)Cl (stereo not drawn)	37	0	0	-1	1	0
Cn1c(=O)c2ccccc2n2c(CCl)nnc12	-6	1	0	6	1	10
CCn1c(-c2cc(Br)cc(OC)c2O)nc2cc(S(=O)(=O)N(C)C)ccc21	164	5	0	91*	0	9
Fc1ccc2cc(-c3ccccc3)ncc2c1	122	28	0	3	-5	13
Cc1nnsc1C(=O)Nc1ccccc1	-10	1	0	1	-3	-6
C=CCn1cccc(C(=O)Nc2ccc(C)cc2)c1=O	11	55*	0	0	-3	24
Cc1[nH]n(-c2cccc(Cl)c2)c(=O)c1-c1ccccc1	-3	15	0	84*	0	0
SMILES	SUMO Mot1 rescue	AHR activator	Efflux pump inh	ALR inh	A1 inh	VLA-4 inh
CN(Cc1c(F)cccc1Cl)C(=O)c1ccc(NS(=O)(=O)c2ccc3[nH]c(=O)[nH]c3c2)cc1	-2	1	0	/	0	0
CCCCCCCOc1ccc(C2CC(=O)N(C)C2=O)cc1 (stereo not drawn)	-1	-1	0	3	-1	11
CCOc1ccc(NC(=O)CSc2nccn2C)cc1	-13	2	0	99*	-1	1
CC(CN(C)C)CN1c2ccccc2Sc2ccccc21 (stereo not drawn)	-3	0	0	99*	1	34
Cc1ccc(S(=O)(=O)NCC(C)n2nc(C)cc2C)cc1 (stereo not drawn)	-3	2	0	/	1	-1
O=C(c1cc2nc(-c3ccco3)cc(C(F)(F)F)n2n1)N1CCN(Cc2ccccc2)CC1	-9	-1	0	-1	0	9
S=c1[nH]c(-c2ccccc2)cn1-c1ccccc1	-12	36	0	97*	0	1
Cc1cccc(-c2nc(CSc3nc4c(c(=O)[nH]3)CCC4)c(C)o2)c1	-1	-1	0	99*	0	44
O=C(NCc1ccc2c(c1)OCO2)c1cc(=O)[nH]c2ccccc12	-2	2	0	-4	0	-15
c1ccc(-c2cn3c4c(sc3n2)CCCC4)cc1	-17	66*	0	-34	-7	25
Cc1nn(-c2nnc(C)c(=O)[nH]2)c(C)c1SCC(=O)Nc1ccc(F)cc1	-2	1	0	99*	1	1
Cc1c(/C=N/NC(=O)CNc2ccccc2)c2ccccn2c1C(=O)c1ccccc1	/	53*	0	/	0	0
Cc1c(OCC(=O)NC(Cc2ccc(Cl)cc2)C(=O)O)ccc2c3c(c(=O)oc12)CCCC3 (stereo not drawn)	5	1	0	98*	0	27
CCOc1ccc(Cl)cc1S(=O)(=O)N1CCC(C(=O)NCC2CCCO2)CC1 (stereo not drawn)	-8	2	0	2	0	-2
Cn1cccc1/C=N/N1CCN(c2ccccc2)CC1	9	-2	0	94*	-1	2
CCCCNC1=CC(=O)C(=O)c2ccccc21	/	53*	0	-30	1	9
CCOc1ccc(N(CC(=O)Nc2cccc(C)c2)S(C)(=O)=O)cc1	-7	14	0	-8	0	2
Cc1ccc(N(C(=O)C2CCCC2)C2C=CS(=O)(=O)C2)cc1C (stereo not drawn)	-1	0	0	-11	0	5
CCOc1cc(NC(=O)c2ccco2)c(OCC)cc1NC(=O)Cc1cccc(OC)c1	1	54*	0	-11	0	5
C=CCn1c(SCC(=O)NCCCC)nc2scc(-c3ccco3)c2c1=O	-7	0	0	53	0	-3
O=C(c1ccco1)N1CCN(Cc2nnc(-c3ccccc3)o2)CC1	-1	0	0	-8	-1	1
C=CCNc1nnc(Cl)c2ccccc12	89	-2	0	-13	1	3
O=C(CSc1nnnn1C1CCCCC1)Nc1ccccc1N1CCOCC1	7	2	0	/	0	6
Cc1oc(-c2ccccc2F)nc1CS(=O)CC(=O)NC1CC1 (stereo not drawn)	36	2	0	99*	0	-6
